Laboratory results from PubChem BioAssay AID1159580 (chemical genetic matrix, 2015).
Values joined by “and” are separate entries in the source; they are usually repeats but may differ in a detail not shown here. Equal values may be shown once. About 2,000 (36%) of roughly 5,500 compounds were called active. Roughly 18% stayed inconclusive and do not appear here. No stated cut-off is given here; in the data, active means normalized growth mostly below about 0.91 (no sharp cut-off); inconclusive means no clear call, values can overlap the other calls; inactive means mostly above about 0.92. The list shows a part of the results.

Test: chemical genetic growth profiling, strain panel (AID 1159580);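 further: tested at 20 µM; growth read once vehicle control cultures reached saturation at 30 °C; 1 = growth at the plate median or of vehicle wells; lower values mean less growth of the strain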
Details: S. cerevisiae deletion strains, growth OD

Measured: normalized growth

CCCCCCCCC(=O)NCc1ccc(O)c(OC)c1
inactive: locus YAL013W, strain DEP1, active compounds read low 0.99 | locus YAL021C, strain ccr4, active compounds read low 0.996 | locus YAL026C, strain drs2, active compounds read low 1.01 | locus YAL030W, strain snc1, active compounds read low 1 | locus YAL040C, strain CLN3, active compounds read low 0.982 | locus YBL061C, strain skt5, active compounds read low 1.01 | locus YBR009C, strain hhf1, active compounds read low 0.987 | locus YBR021W, strain FUR4, active compounds read low 0.958 | locus YBR023C, strain chs3, active compounds read low 0.989 | locus YBR171W, strain sec66, active compounds read low 0.983 | locus YBR229C, strain ROT2, active compounds read low 0.988 | locus YBR231C, strain swc5, active compounds read low 0.995 | locus YBR279W, strain paf1, active compounds read low 1.01 | locus YCL011C, strain gbp2, active compounds read low 0.981 | locus YCL016C, strain dcc1, active compounds read low 0.984 | locus YCL029C, strain bik1, active compounds read low 0.989 | locus YCL061C, strain MRC1 (second series), active compounds read low 0.994 | locus YCL061C, strain MRC1, active compounds read low 1 | locus YCL069W, strain vba3, active compounds read low 0.979 | locus YCR088W, strain abp1, active compounds read low 0.975 | locus YDL005C, strain med2, active compounds read low 0.995 | locus YDL035C, strain GPR1, active compounds read low 0.981 | locus YDL040C, strain nat1, active compounds read low 1 | locus YDL074C, strain BRE1, active compounds read low 0.981 | locus YDL101C, strain DUN1, active compounds read low 0.976 | locus YDL134C, strain PPH21, active compounds read low 0.976 | locus YDL185W, strain tfp1, active compounds read low 0.991 | locus YDL192W, strain arf1, active compounds read low 0.989 | locus YDR001C, strain nth1, active compounds read low 0.988 | locus YDR069C, strain doa4, active compounds read low 1 | locus YDR101C, strain arx1, active compounds read low 0.98 | locus YDR137W, strain rgp1, active compounds read low 1.03 | locus YDR150W, strain NUM1, active compounds read low 0.989 | locus YDR159W, strain sac3, active compounds read low 1.07 | locus YDR162C, strain NBP2, active compounds read low 1.01 | locus YDR195W, strain ref2 1.04 | locus YDR297W, strain sur2, active compounds read low 1 | locus YDR318W, strain mcm21, active compounds read low 0.965 | locus YDR334W, strain swr1, active compounds read low 0.997 | locus YDR335W, strain msn5, active compounds read low 1.01 | locus YDR363W, strain ESC2, active compounds read low 0.988 | locus YDR388W, active compounds read low 0.981 | locus YDR392W, strain spt3, active compounds read low 0.805 | locus YDR502C, strain sam2, active compounds read low 0.978 | locus YEL003W, strain gim4, active compounds read low 0.985 | locus YEL037C, strain rad23, active compounds read low 0.982 | locus YEL061C, strain CIN8 (second series), active compounds read low 0.982 | locus YEL061C, strain CIN8, active compounds read low 0.998 | locus YER002W, strain NOP16, active compounds read low 0.986 | locus YER015W, strain faa2, active compounds read low 1.01 | locus YER016W, strain bim1, active compounds read low 1.01 | locus YER110C, active compounds read low 0.981 | locus YER111C, strain swi4, active compounds read low 0.991 | locus YER155C, strain BEM2 (second series), active compounds read low 0.964 | locus YER155C, strain BEM2, active compounds read low 0.985 | locus YER167W, strain BCK2, active compounds read low 0.978 | locus YFR010W, strain ubp6, active compounds read low 1.02 | locus YGL078C, strain dbp3, active compounds read low 0.992 | locus YGL086W, strain mad1, active compounds read low 0.967 | locus YGL167C, strain pmr1, active compounds read low 1 | locus YGL173C, strain kem1, active compounds read low 1.01 | locus YGL227W, strain vid30, active compounds read low 0.971 | locus YGL240W, strain doc1, active compounds read low 0.994 | locus YGL248W, strain PDE1, active compounds read low 0.981 | locus YGL253W, strain hxk2, active compounds read low 1.03 | locus YGR078C, strain PAC10, active compounds read low 1.01 and 1 | locus YGR135W, strain pre9, active compounds read low 0.987 | locus YGR229C, strain SMI1, active compounds read low 1 | locus YGR252W, strain gcn5, active compounds read low 0.872 | locus YHR013C, strain ard1, active compounds read low 0.992 | locus YHR027C, strain rpn1, active compounds read low 1.02 | locus YHR030C, strain SLT2, active compounds read low 0.988 and 1.01 | locus YHR079C, strain IRE1 (second series), active compounds read low 0.985 | locus YHR079C, strain IRE1, active compounds read low 0.985 | locus YHR094C, strain hxt1, active compounds read low 0.979 | locus YHR129C, strain ARP1, active compounds read low 0.988 | locus YHR142W, strain chs7, active compounds read low 0.983 | locus YHR200W, strain rpn10, active compounds read low 0.981 | locus YIL066C, strain RNR3, active compounds read low 0.953 | locus YIL073C, strain SPO22, active compounds read low 0.958 | locus YIL125W, strain kgd1, active compounds read low 0.99 | locus YIR030C, strain dcg1, active compounds read low 0.983 | locus YJL092W, strain hpr5, active compounds read low 0.978 | locus YJL095W, strain BCK1 (second series), active compounds read low 1 | locus YJL095W, strain BCK1, active compounds read low 0.989 and 1 | locus YJL115W, strain asf1, active compounds read low 0.988 | locus YJL129C, strain trk1, active compounds read low 0.977 | locus YJL134W, strain LCB3, active compounds read low 0.989 | locus YJL154C, strain vps35, active compounds read low 0.983 | locus YJL164C, strain tpk1, active compounds read low 0.972 | locus YJL166W, strain qcr8, active compounds read low 0.991 | locus YJL168C, strain set2, active compounds read low 0.99 | locus YJL187C, strain SWE1 (second series), active compounds read low 0.978 | locus YJL187C, strain SWE1, active compounds read low 1.02 | locus YJR043C, strain POL32, active compounds read low 0.983 | locus YJR066W, strain TOR1, active compounds read low 0.91
